ChEMBL document CHEMBL3988442, “University of Dundee, Small-Polar-MMV Screening Library” (2021)

Tests used:
[1] = molecular target: T1, Aspartate--tRNA(Asp/Asn) ligase (Mycobacterium tuberculosis (strain ATCC 25618 / H37Rv)) (UniProt P9WFW3); experiment: Assay for Asp RNA synthetase-1 from Mycobacterium tuberculosis; assay type: functional; parameters: scale not given: direction of the effect not stated beside the values; conditions: 30 µM; note: in the data most compounds retested in dose-response had high values
T1 sequence (whole entry): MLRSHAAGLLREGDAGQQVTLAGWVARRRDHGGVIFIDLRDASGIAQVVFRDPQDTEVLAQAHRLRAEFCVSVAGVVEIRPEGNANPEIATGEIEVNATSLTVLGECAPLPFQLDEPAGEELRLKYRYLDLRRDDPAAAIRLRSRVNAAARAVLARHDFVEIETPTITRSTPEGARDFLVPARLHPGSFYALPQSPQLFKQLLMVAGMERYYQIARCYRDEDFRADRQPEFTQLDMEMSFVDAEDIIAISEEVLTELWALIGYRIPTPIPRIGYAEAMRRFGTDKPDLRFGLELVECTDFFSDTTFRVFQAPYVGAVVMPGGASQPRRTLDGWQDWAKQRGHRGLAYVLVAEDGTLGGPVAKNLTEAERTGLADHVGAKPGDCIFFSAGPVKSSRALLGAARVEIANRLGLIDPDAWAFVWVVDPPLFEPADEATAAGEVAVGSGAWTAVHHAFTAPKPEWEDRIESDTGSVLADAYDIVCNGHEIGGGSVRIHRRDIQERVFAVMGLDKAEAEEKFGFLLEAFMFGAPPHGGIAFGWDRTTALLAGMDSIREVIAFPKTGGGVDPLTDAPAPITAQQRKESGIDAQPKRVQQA

[2] = molecular target: Shiga toxin 2 (Escherichia coli O157:H7) (UniProt P09385+P09386); experiment: E. coli 0.157:H7 Shiga Toxin SOP - stx2 screening assay; assay type: functional; parameters: scale not given: direction of the effect not stated beside the values; conditions: 30 µM

SMILES | Percent Effect [1] [%] | Percent Effect [2] [%]
Cc1cnn(CCNCc2ccc(F)cc2Cl)c1 | 0.495 | -22.9
CS(=O)(=O)N1CCC(Oc2cnccn2)CC1 | -0.656 | -5.3
CS(=O)(=O)NCc1nnc2n1CCN(Cc1cccs1)C2 | -4.17 | 3.79
CC(=O)N1CC(=O)N(c2ccccc2)CC12CCN(Cc1nccs1)C2 (centres undefined) | 7.34 | -17.5
CCOc1ccc(CN2CCN(C(=O)c3ccc(C)n3C)CC2)cc1 | 2.42 | 8.86
Cc1nn(C)c2c(NCc3ccccc3F)nc(C3CC3)nc12 | 12.5 | -20.5
Cc1cnn(CC2CCCN2Cc2coc(-c3ccccc3)n2)c1 (centres undefined) | -5.72 | -30.1
CCCc1nc(CN2CCN(CC(O)c3ccccc3)CC2)no1 (centres undefined) | -4 | -3.05
Cn1nnc2cc(C(=O)N3CCCC3Cc3ccccc3)ccc21 (centres undefined) | 2.04 | -54.6
O=C(CCc1cccs1)N1CCC(N2CCNC2=O)CC1 | -2.08 | -4.13
CC(NCc1c(C(C)C)nn(C)c1N1CCOCC1)C(N)=O (centres undefined) | -7.54 | -49.6
CCc1cccc(NS(=O)(=O)c2cc3c(c(C(=O)O)c2)OCCO3)c1 | -2.26 | -33.5
CN(CCc1ccccc1)Cc1cc(C(=O)N2CCN(C)C(=O)C2)no1 | -2.28 | -18.1
CC(=O)Nc1cccc(OCCNC(=O)N(C)Cc2ccco2)c1 | -1.02 | -16.7
CC(C)=CCN1CCC(c2nccn2Cc2cscn2)CC1 | -3.28 | 22.8
CCn1cnnc1C1CCN(C(=O)c2ccc3cc[nH]c3c2)CC1 | -3 | -9.96
COc1ccc(NC(C)=O)c(N2CCN(C(C)=O)CC2)n1 | 2.32 | -15.1
